This is one part of a sample in which the strongest signals are shown more often than they occur.
Assays:
Test in all cases: glycan array binding signal (z-score within array); higher = stronger binding
Conditions in all cases: glycan notation: IUPAC condensed, linker removed
Fuc(a1-2)Gal(b1-3)GalNAc = target: Fuc(a1-2)Gal(b1-3)GalNAc
Procedure, shortened: (§1)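 The binding signal is a Z-score computed within each array and averaged over linkers. Arrays of the same protein sequence at different concentrations or buffers were also averaged together. Data originate from 3228 arrays in the Consortium for Functional Glycomics database, kept only where the protein sequence was available.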

Fuc(a1-2)Gal(b1-4)Glc6S = target: Fuc(a1-2)Gal(b1-4)Glc6S
Procedure, shortened: as §1

[1] = target: Fuc(a1-2)Gal(b1-4)[Fuc(a1-3)]GlcNAc(b1-2)Man(a1-3)[Fuc(a1-2)Gal(b1-4)[Fuc(a1-3)]GlcNAc(b1-2)Man(a1-6)]Man(b1-4)GlcNAc(b1-4)GlcNAc
Procedure, shortened: as §1

[2] = target: Fuc(a1-2)[Gal(a1-3)]Gal(b1-3)GlcNAc(b1-2)Man(a1-3)[Fuc(a1-2)[Gal(a1-3)]Gal(b1-3)GlcNAc(b1-2)Man(a1-6)]Man(b1-4)GlcNAc(b1-4)GlcNAc
Procedure, shortened: as §1

[3] = target: Fuc(a1-2)[Gal(a1-3)]Gal(b1-4)Glc
Procedure, shortened: as §1

Gal(a1-3)Gal = target: Gal(a1-3)Gal
Procedure, shortened: as §1

[4] = target: Gal(a1-4)Gal(b1-3)GlcNAc(b1-2)Man(a1-3)[Gal(a1-4)Gal(b1-3)GlcNAc(b1-2)Man(a1-6)]Man(b1-4)GlcNAc(b1-4)GlcNAc
Procedure, shortened: as §1

Gal(b1-3)GalNAc = target: Gal(b1-3)GalNAc
Procedure, shortened: as §1

[5] = target: Gal(b1-3)GlcNAc(b1-2)Man(a1-3)[Gal(b1-3)GlcNAc(b1-2)Man(a1-6)]Man(b1-4)GlcNAc(b1-4)GlcNAc
Procedure, shortened: as §1

[6] = target: Gal(b1-3)GlcNAc(b1-3)Gal(b1-4)GlcNAc
Procedure, shortened: as §1

[7] = target: Gal(b1-3)[Neu5Ac(b2-6)]GalNAc
Procedure, shortened: as §1

Gal(b1-4)Glc = target: Gal(b1-4)Glc
Procedure, shortened: as §1

[8] = target: Gal(b1-4)GlcNAc(b1-3)[Gal(b1-4)GlcNAc(b1-6)]Gal(b1-4)GlcNAc
Procedure, shortened: as §1

[9] = target: Gal(b1-4)GlcNAc(b1-3)[Gal(b1-4)GlcNAc(b1-6)]GalNAc
Procedure, shortened: as §1

Gal4S(b1-4)GlcNAc = target: Gal4S(b1-4)GlcNAc
Procedure, shortened: as §1

Gal4S6S(b1-4)GlcNAc = target: Gal4S6S(b1-4)GlcNAc
Procedure, shortened: as §1

GalNAc(b1-3)Gal = target: GalNAc(b1-3)Gal
Procedure, shortened: as §1

Glc(a1-6)Glc(a1-6)Glc = target: Glc(a1-6)Glc(a1-6)Glc
Procedure, shortened: as §1

Glc(b1-6)Glc = target: Glc(b1-6)Glc
Procedure, shortened: as §1

[10] = target: GlcNAc(a1-4)Gal(b1-4)GlcNAc(b1-3)Gal(b1-4)[Fuc(a1-3)]GlcNAc(b1-3)Gal(b1-4)[Fuc(a1-3)]GlcNAc
Procedure, shortened: as §1

[11] = target: GlcNAc(b1-2)[GlcNAc(b1-4)]Man(a1-3)[GlcNAc(b1-2)Man(a1-6)]Man(b1-4)GlcNAc(b1-4)GlcNAc
Procedure, shortened: as §1

[12] = target: GlcNAc(b1-3)[GlcNAc(b1-6)]Gal(b1-4)GlcNAc
Procedure, shortened: as §1

[13] = target: GlcNAc(b1-4)Gal(b1-4)GlcNAc
Procedure, shortened: as §1

[14] = target: GlcNAc(b1-4)GlcNAc(b1-4)GlcNAc
Procedure, shortened: as §1

[15] = target: Neu5Ac(a2-3)Gal(b1-3)[Fuc(a1-4)]GlcNAc
Procedure, shortened: as §1

[16] = target: Neu5Ac(a2-3)Gal(b1-4)GlcNAc(b1-2)Man(a1-3)[GlcNAc(b1-2)Man(b1-4)GlcNAc(b1-2)Man(a1-6)]Man(b1-4)GlcNAc(b1-4)GlcNAc
Procedure, shortened: as §1

[17] = target: Neu5Ac(a2-3)Gal(b1-4)GlcNAc(b1-6)[Neu5Ac(a2-3)Gal(b1-3)]GalNAc
Procedure, shortened: as §1

[18] = target: Neu5Ac(a2-3)Gal(b1-4)[Fuc(a1-3)]GlcNAc(b1-3)Gal
Procedure, shortened: as §1

[19] = target: Neu5Ac(a2-3)Gal(b1-4)[Fuc(a1-3)]GlcNAc(b1-6)[Neu5Ac(a2-3)Gal(b1-3)]GalNAc
Procedure, shortened: as §1

[20] = target: Neu5Ac(a2-3)Gal(b1-4)[Fuc(a1-3)]GlcNAc6S
Procedure, shortened: as §1

Neu5Ac(a2-3)GalNAc = target: Neu5Ac(a2-3)GalNAc
Procedure, shortened: as §1

Neu5Ac(a2-6)Gal(b1-4)Glc = target: Neu5Ac(a2-6)Gal(b1-4)Glc
Procedure, shortened: as §1

[21] = target: Neu5Ac(a2-6)Gal(b1-4)GlcNAc(b1-2)Man(a1-3)[GlcNAc(b1-2)Man(a1-6)]Man(b1-4)GlcNAc(b1-4)GlcNAc
Procedure, shortened: as §1

[22] = target: Neu5Ac(a2-8)Neu5Ac(a2-3)[GalNAc(b1-4)]Gal(b1-4)Glc
Procedure, shortened: as §1

[23] = target: Neu5Ac(a2-8)Neu5Ac(a2-8)Neu5Ac(a2-8)Neu5Ac(a2-3)[GalNAc(b1-4)]Gal(b1-4)Glc
Procedure, shortened: as §1

[24] = target: Neu5Gc(a2-3)Gal(b1-3)[Fuc(a1-4)]GlcNAc
Procedure, shortened: as §1

Neu5Gc(a2-6)GalNAc = target: Neu5Gc(a2-6)GalNAc
Procedure, shortened: as §1

B1: CLEC9a (Mus musculus), Q8BRU4 (protein)
chain: MHAEEIYTSLQWDIPTSEASQKCQSPSKCSGAWCVVTMISCVVCMGLLATSIFLGIKFFQVSSLVLEQQERLIQQDTALVNLTQWQRKYTLEYCQALLQRSLHSGSDCSPCPHNWIQNGKSCYYVFERWEMWNISKKSCLKEGASLFQIDSKEEMEFISSIGKLKGGNKYWVGVFQDGISGSWFWEDGSSPLSDLLPAERQRSAGQICGYLKDSTLISDKCDSWKYFICEKKAFGSCI
glycan array binding signal (z-score) (Fuc(a1-2)Gal(b1-3)GalNAc): 0.078 | glycan array binding signal (z-score) (Fuc(a1-2)Gal(b1-4)Glc6S): 0.626 | glycan array binding signal (z-score) [1]: 2.21 | glycan array binding signal (z-score) [2]: 3.03 | glycan array binding signal (z-score) [3]: 1.11 | glycan array binding signal (z-score) (Gal(a1-3)Gal): 1.37 | glycan array binding signal (z-score) [4]: 3.35 | glycan array binding signal (z-score) (Gal(b1-3)GalNAc): -0.657 | glycan array binding signal (z-score) [5]: 1.97 | glycan array binding signal (z-score) [6]: 1.18 | glycan array binding signal (z-score) [7]: 1.89 | glycan array binding signal (z-score) (Gal(b1-4)Glc): -0.825 | glycan array binding signal (z-score) [8]: 0.779 | glycan array binding signal (z-score) [9]: 1.87 | glycan array binding signal (z-score) (Gal4S(b1-4)GlcNAc): 1.88 | glycan array binding signal (z-score) (Gal4S6S(b1-4)GlcNAc): -1.4 | glycan array binding signal (z-score) (GalNAc(b1-3)Gal): 0.273 | glycan array binding signal (z-score) (Glc(a1-6)Glc(a1-6)Glc): -0.171 | glycan array binding signal (z-score) (Glc(b1-6)Glc): 0.001 | glycan array binding signal (z-score) [10]: 0.915 | glycan array binding signal (z-score) [11]: 4.01 | glycan array binding signal (z-score) [12]: -1.89 | glycan array binding signal (z-score) [13]: 0.714 | glycan array binding signal (z-score) [14]: 2.95 | glycan array binding signal (z-score) [15]: -0.871 | glycan array binding signal (z-score) [16]: 2.01 | glycan array binding signal (z-score) [17]: -0.1 | glycan array binding signal (z-score) [18]: -1.7 | glycan array binding signal (z-score) [19]: 1.35 | glycan array binding signal (z-score) [20]: -0.627 | glycan array binding signal (z-score) (Neu5Ac(a2-3)GalNAc): -1.07 | glycan array binding signal (z-score) (Neu5Ac(a2-6)Gal(b1-4)Glc): 0.132 | glycan array binding signal (z-score) [21]: -0.365 | glycan array binding signal (z-score) [22]: 0.872 | glycan array binding signal (z-score) [23]: 2.43 | glycan array binding signal (z-score) [24]: -0.987 | glycan array binding signal (z-score) (Neu5Gc(a2-6)GalNAc): -0.83

— the supplement of paper PMC8728848
